From PubChem BioAssay (EPA / NIEHS) come the findings set out here.

Activity calls are given as the source filed them. How the source made its calls: active means hit-call score of the fitted dose curve at least 0.9, where 1 is the maximum; inactive means score below 0.9.

Read-out in one assay: Transforming growth factor beta 1 (TGFb1), TGFB1 (gene 7040)
Kind of assay: BSK_BE3C_TGFb1: BioMAP Diversity Plus: BE3C Assay for Transforming growth factor beta 1 (TGFb1) Biomarker Activity (AID 2283036;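 on outcome: TGF-b1 protein level measured by ELISA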). As to conditions: primary human bronchial epithelial cells; actives raise or lower the signal. In outline: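 In this human primary bronchial epithelial system, an ELISA quantified TGF-b1 one day after dosing. Endpoint changes in either direction were fitted relative to DMSO.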
On to `COc1cc(-c2nc(NC(=O)c3cc4cc(C)cc(C)c4n3CC(=O)O)sc2CCC2CCCCC2)c(OC)cc1Cl`, for which the AC50 (as a rule, the concentration giving half of the maximal activity seen) is 4.38 µM (active). As to `NCC1(Cc2noc(=O)[nH]2)CCCCC1`, the outcome was inactive.

With `CCCCC(CC)COC(=O)CC(C(=O)OCC(CC)CCCC)S(=O)(=O)O` (stereo not given), the AC50 was 6.71 µM (active). Consider `CCOC(=O)CCC(=O)OCC`, for which the result was inactive.

On to `CC(C)c1ccc(C(=O)N=C(N)N)cc1S(C)(=O)=O`, for which the result was inactive. In the case of `CCCCCCOCCO`, the result was inactive. Turning to `CC(CO)OC(C)CO` (stereo not given) (tested in a mixture with another compound), the result was inactive. `c1cc(-c2ccncc2)ccn1`: the result was inactive. For the compound `CCNc1cccc(C)c1`, the outcome was inactive. As for `CN1CCN(Cc2cc(-c3ccc4[nH]c(=O)oc4c3)co2)[C@@H](c2ccc(F)cc2)C1`, the result was inactive. The same measure, in the same setting: in the case of `Cc1nc(-c2ccc3c(c2)CCN(CCC2CCC(NC(=O)/C=C/c4ccc(F)cc4)CC2)CC3)no1` (stereo not given) it was “inactive”. For `O=c1c(O)c(-c2ccc(O)c(O)c2)oc2cc(O)cc(O)c12`, the outcome was inactive. Regarding `CN[C@H]1CC[C@@H](c2ccc(Cl)c(Cl)c2)c2ccc(S(N)(=O)=O)cc21`, the AC50 is 31.1 µM (active).

As to `CCCCN(CCCC)CCCC`, the result was inactive. Take `COC(=O)c1ccc(O)cc1`: the outcome was inactive.

On to `CC1=C(/C=C/C(C)=C/C=C/C(C)=C/CO)C(C)(C)CCC1`, for which the result was inactive. On the same count and under the same terms, in the case of `CNC(=O)[C@H]1O[C@@H](n2cnc3c(NCc4cc(Cl)ccc4OCc4cc(C)no4)ncnc32)[C@H](O)[C@@H]1N` it was “inactive”. As for `Cc1cc(=O)[nH]c(=S)[nH]1`, the result was inactive. As to `CCCCc1ccc2c(n1)[C@@H](c1ccc(OC)cc1C[C@H](C)C(=O)O)[C@H](C(=O)O)[C@H]2c1ccc2c(c1)OCO2`, the result was inactive. Turning to `FC(F)(F)C(F)(F)C(F)(F)C(F)(F)C(F)(F)C(F)(F)CCI`, the result was inactive. For `C=CCOC(=O)c1ccccc1C(=O)OCC=C`, the outcome was inactive. Consider `O=[N+]([O-])C(CO)(CO)CO`, for which the outcome was inactive. In the case of `Oc1ccc2ccccc2c1N=Nc1ccccc1`, the result was inactive.

As for `O=C(N[C@@H](Cc1ccccc1)[C@@H](O)C(=O)N1C[C@@H](O)[C@@H](O)C1)c1cc2cc(Cl)ccc2[nH]1`, the result was inactive.

On to `CCCCCCCCCCCCCCCC`, for which the result was inactive.

Consider `CCCCCCCCCCC`, for which the result was inactive.

Read-out in the next assay: Plasminogen activator inhibitor-1 (PAI1), SERPINE1 (gene 5054)
Put plainly: BSK_BE3C_PAI1: BioMAP Diversity Plus: BE3C Assay for Plasminogen activator inhibitor-1 (PAI1) Biomarker Activity (AID 2283037). As to conditions: primary human bronchial epithelial cells; actives raise or lower the signal. In outline:
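PAI-1 biomarker levels in treated human bronchial epithelial cells are determined by ELISA at 24 h. Both increases and decreases relative to DMSO are fitted.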
Take `COCCOC[C@H](CC1(C(=O)NC2CCC(C(=O)O)CC2)CCCC1)C(=O)Oc1ccc2c(c1)CCC2` (stereo not given in full): the outcome was inactive.

For `COc1cc(-c2nc(NC(=O)c3cc4cc(C)cc(C)c4n3CC(=O)O)sc2CCC2CCCCC2)c(OC)cc1Cl`, the concentration at half-maximal activity (AC50) was 0.877 µM (active). `NCC1(Cc2noc(=O)[nH]2)CCCCC1`: the outcome was inactive. On to `CCCCC(CC)COC(=O)CC(C(=O)OCC(CC)CCCC)S(=O)(=O)O` (stereo not given), for which the AC50 is 11.5 µM (active). Take `CCOC(=O)CCC(=O)OCC`: the result was inactive.

On to `Nc1ccc(S(=O)(=O)c2ccc(N)cc2)cc1`, for which the result was inactive. With `CC(C)c1ccc(C(=O)N=C(N)N)cc1S(C)(=O)=O`, the outcome was inactive.

For the compound `CCCCCCOCCO`, the result was inactive.

`CC(CO)OC(C)CO` (stereo not given) (tested in a mixture with another compound): the outcome was inactive. Consider `COc1cc(C=O)ccc1O`, for which the result was inactive. Regarding `c1cc(-c2ccncc2)ccn1`, the outcome was inactive. As for `CCNc1cccc(C)c1`, the outcome was inactive. `CN1CCN(Cc2cc(-c3ccc4[nH]c(=O)oc4c3)co2)[C@@H](c2ccc(F)cc2)C1`: the outcome was inactive. Still for that read-out and setting: the result for `Cc1nc(-c2ccc3c(c2)CCN(CCC2CCC(NC(=O)/C=C/c4ccc(F)cc4)CC2)CC3)no1` (stereo not given) reads “inactive”; that for `O=c1c(O)c(-c2ccc(O)c(O)c2)oc2cc(O)cc(O)c12`, “inactive”. On to `CN[C@H]1CC[C@@H](c2ccc(Cl)c(Cl)c2)c2ccc(S(N)(=O)=O)cc21`, for which the AC50 was 32.5 µM (active). `CCCCN(CCCC)CCCC`: the outcome was inactive.

`COC(=O)c1ccc(O)cc1`: the outcome was inactive. As to `CC1=C(/C=C/C(C)=C/C=C/C(C)=C/CO)C(C)(C)CCC1`, the result was inactive. As to `CNC(=O)[C@H]1O[C@@H](n2cnc3c(NCc4cc(Cl)ccc4OCc4cc(C)no4)ncnc32)[C@H](O)[C@@H]1N`, the result was inactive.

Turning to `Cc1cc(=O)[nH]c(=S)[nH]1`, the result was inactive.

As for `CCCCc1ccc2c(n1)[C@@H](c1ccc(OC)cc1C[C@H](C)C(=O)O)[C@H](C(=O)O)[C@H]2c1ccc2c(c1)OCO2`, the result was inactive.

`FC(F)(F)C(F)(F)C(F)(F)C(F)(F)C(F)(F)C(F)(F)CCI`: the result was inactive.

Take `C=CCOC(=O)c1ccccc1C(=O)OCC=C`: the outcome was inactive. On to `O=[N+]([O-])C(CO)(CO)CO`, for which the outcome was inactive. Still for that read-out and setting: in the case of `Oc1ccc2ccccc2c1N=Nc1ccccc1` it was “inactive”; in that of `O=C(N[C@@H](Cc1ccccc1)[C@@H](O)C(=O)N1C[C@@H](O)[C@@H](O)C1)c1cc2cc(Cl)ccc2[nH]1`, “inactive”; in that of `CCCCCCCCCCCCCCCC`, “inactive”. For `CCCCCCCCCCC`, the outcome was inactive.
